Results taken from PubChem BioAssay.
Values joined by “and” are separate entries in the source; they are usually repeats but may differ in a detail not shown here. Equal values may be shown once. Active and inactive are the calls of the source. Unless noted, how the calls were made is not given here.

Tests used:
[1] = modulation of C. elegans fzo-1 (AID 1259413);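 further: fzo-1 mutant C. elegans worms in liquid wells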; conditions: C. elegans fzo-1 modulator screen, mean read-out; stronger effect = higher value
[2] = liver-stage malaria parasite growth inhibition, primary screen, cell-based, HepG2, luciferase luminescence, HepG2 viability (AID 624349; in the data active means parasite load remaining mostly below about 12%, no sharp cut-off; inactive means mostly above about 10%;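 further: 100% = mean of DMSO negative control wells on the same plate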); conditions: P. berghei liver stage in HepG2, luciferase luminescence, concentration not given here; parasite load remaining: stronger effect = lower value; viability: measured here: HepG2 viability without parasites
[3] = Cy5 fluorescence interference with SSB-bound oligo, artefact control for HCV NS3 helicase inhibitor project, biochemical, NIH Clinical Collection, E. coli SSB (AID 743268)
[4] = system: Hepatitis C virus NS3 helicase; test: HCV NS3 helicase inhibitors, primary screen, biochemical, fluorescence polarization, NIH Clinical Collection (AID 743270); conditions: NS3 helicase binding to Cy5-dT15 DNA, stronger effect = higher value, concentration not given here
[5] = target: Single-stranded DNA-binding protein (Escherichia coli (strain K12)) (UniProt P0AGE0); test: E. coli SSB displacement from DNA, counter-screen for HCV NS3 helicase inhibitor project, biochemical, fluorescence polarization, NIH Clinical Collection (AID 743271; in the data active means inhibition above about 28%); conditions: stronger effect = higher value, concentration not given here
[6] = fluorescence interference in NS3h assay format, artefact control for HCV NS3 helicase inhibitor project, biochemical, NIH Clinical Collection (AID 743272); conditions: fluorescence interference counterscreen, stronger effect = lower value;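 further: HCV NS3 helicase with a Cy5 labelled single stranded DNA probe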
[7] = sensitizers of A549 cells to miR-34 induction, primary screen, imaging, A549 dox-inducible miR-34, nuclei and caspase counts (AID 1347080;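 active means compounds whose cell count with miR-34 switched on is under 0.7 times the count with it off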); conditions: A549 miR-34 inducible, Hoechst nuclei count, 48 h
[8] = viability rescue of complex I mutant cybrids, primary screen, cell-based, galactose medium, ATP luminescence (AID 1645843;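 active means z-score of at least 1.8 in each of two replicates, scored against plate mean and spread of sample wells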;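 further: positive z means more ATP and so rescue of galactose-driven cybrid death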); conditions: complex I mutant cybrid cells, 72 h, stronger effect = higher value
[9] = system: Neuropilin-2 / VEGF-C interaction (human); test: inhibitors of NRP2–VEGF-C binding, biochemical, microplate binding format, z-score (AID 743281); conditions: microplate NRP2/VEGF-C binding assay; stronger effect = lower value
[10] = survival rescue of mitochondrial mutant cells in low glucose, primary screen, MELAS cybrids, Rieske KO mouse fibroblasts, CellTiter-Glo (AID 1508586;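 active means mean z-score across replicates of 1.96 or higher in either the MELAS or the Rieske mutant cell line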;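 further: z relative to plate mean and SD of compound and empty wells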)
[11] = stronger effect = lower value, cell number ratio, induced over uninduced
[12] = measured here: relative caspase fold change +Dox/-Dox
[13] = measured here: total cells with miR-34 induction, stronger effect = lower value
[14] = measured here: total cells without miR-34 induction

CC/C(=C(/c1ccccc1)c1ccc(OCCN(C)C)cc1)c1ccccc1
mean signal [1]: 234 (inactive)

CN(C)c1ccc(O)c2c1C[C@H]1C[C@H]3[C@H](N(C)C)C(=O)C(C(N)=O)=C(O)C3(O)C(=O)C1=C2O (some centres undefined)
mean signal [1]: 263 (inactive)

COc1cccc2c1C(=O)c1c(O)c3c(c(O)c1C2=O)C[C@@](O)(C(C)=O)C[C@@H]3OC1CC(N)C(O)C(C)O1 (some centres undefined)
parasite load remaining [2]: -2.09% (inactive) and 8.79% (inactive) | viability [2]: 1.35% and 23.3% | fluorescence ratio [3]: 1.07 (inactive) | inhibition [4]: 6.82% (inactive) | inhibition [5]: 3.34% (inactive) | fluorescence ratio [6]: 0.55 (active) | mean signal [1]: 273 (inactive) | fold change [7, 11]: 1.08 (inactive) and 1.04 (inactive) | fold change [7, 12]: 0.669 and 0.978 | cell count [7, 13]: 1690 and 2610 | cell count [7, 14]: 1560 and 2520 | z-score [8]: -1.5 (inactive) and -0.935 (inactive)

O=C1NC(=O)N(C2CC(O)C(CO)O2)CC1F (centres undefined)
mean signal [1]: 241 (inactive)

CN1CCN2c3ncccc3Cc3ccccc3C2C1 (centres undefined)
parasite load remaining [2]: 85% (inactive) | viability [2]: 76.9% | fluorescence ratio [3]: 0.98 (inactive) | inhibition [4]: -1.97% (inactive) | inhibition [5]: -2.76% (inactive) | fluorescence ratio [6]: 0.93 (inactive) | z-score [9]: -0.469 (inactive) | mean signal [1]: 257 (inactive) | fold change [7, 11]: 0.923 (inactive) and 0.892 (inactive) and 0.933 (inactive) | fold change [7, 12]: 1.2 and 4.96 and 1.4 | cell count [7, 13]: 9270 and 8700 and 7820 | cell count [7, 14]: 10000 and 9750 and 8380 | z-score ([10]; MELAS cybrid survival, CellTiter-Glo 48 h, stronger effect = higher value): 0.00763 (inactive) and -0.808 (inactive) | z-score ([10]; Rieske KO mouse fibroblast survival, CellTiter-Glo 72 h): 0.866 and 0.0762 | z-score [8]: 0.645 (inactive) and -0.265 (inactive)

CC1(C)O[C@@H]2C[C@H]3[C@@H]4C[C@H](F)C5=CC(=O)C=CC5(C)[C@H]4[C@@H](O)CC3(C)C2(C(=O)CO)O1 (some centres undefined)
mean signal [1]: 250 (inactive)

C#C[C@]1(O)CC[C@H]2[C@@H]3CCC4=Cc5oncc5CC4(C)[C@H]3CCC21C (some centres undefined)
mean signal [1]: 250 (inactive) | fold change [7, 11]: 0.894 (inactive) | fold change [7, 12]: 1.79 | cell count [7, 13]: 7310 | cell count [7, 14]: 8170 | z-score [8]: -0.725 (inactive)

CC12CC[C@@H]3c4ccc(OS(=O)(=O)O)cc4CC[C@H]3[C@@H]1CCC2=O (some centres undefined)
outcome [9]: inactive | mean signal [1]: 260 (inactive)

C=CC[C@@H]1/C=C(\C)C[C@H](C)C[C@H](OC)[C@H]2OC(O)(C(=O)C(=O)N3CCCC[C@H]3C(=O)O[C@H](/C(C)=C/[C@@H]3CC[C@@H](O)[C@H](OC)C3)[C@H](C)[C@@H](O)CC1=O)[C@H](C)C[C@@H]2OC
outcome [9]: inactive | mean signal [1]: 274 (inactive)

C[C@@H]1C[C@H]2[C@@H]3C[C@H](F)C4=CC(=O)C(Cl)=CC4(C)[C@@]3(F)[C@@H](O)CC2(C)[C@@]1(O)C(=O)CO (some centres undefined)
outcome [9]: inactive | mean signal [1]: 273 (inactive)

C#C[C@]1(O)CC[C@H]2[C@@H]3CCC4=CC(=O)CC[C@@H]4[C@H]3CCC21CC (some centres undefined)
outcome [9]: inactive | mean signal [1]: 225 (inactive)

C[C@@H]1C[C@H]2[C@@H]3CCC4=CC(=O)C=CC4(C)[C@@]3(F)[C@@H](O)CC2(C)[C@H]1C(=O)CO (some centres undefined)
outcome [9]: inactive | mean signal [1]: 245 (inactive)

N[C@@H](C(=O)N[C@@H]1C(=O)N2C(C(=O)O)=C(CSC3CNNN3)CS[C@H]12)c1ccc(O)cc1 (some centres undefined) (tested in a mixture with another compound)
outcome [9]: inactive | mean signal [1]: 239 (inactive)

CCC(=O)O[C@]1(C(=O)SCF)[C@H](C)C[C@H]2[C@@H]3C[C@H](F)C4=CC(=O)C=CC4(C)[C@@]3(F)[C@@H](O)CC21C (some centres undefined)
outcome [9]: inactive | mean signal [1]: 245 (inactive)

CCOC(=O)O[C@]1(C(=O)OCCl)CC[C@H]2[C@@H]3CCC4=CC(=O)C=CC4(C)[C@H]3[C@@H](O)CC21C (some centres undefined)
outcome [9]: inactive | mean signal [1]: 256 (inactive)

C#C[C@]1(O)CC[C@H]2[C@@H]3[C@H](C)CC4=C(CCC(=O)C4)[C@H]3CCC21C (some centres undefined)
outcome [9]: inactive | mean signal [1]: 249 (inactive)

CO[C@H]1C=CO[C@@]2(C)Oc3c(C)c(O)c4c(O)c(c5c(nc6cc(C)ccn65)c4c3C2=O)NC(=O)/C(C)=C\C=C[C@H](C)[C@H](O)[C@@H](C)[C@@H](O)[C@@H](C)[C@H](OC(C)=O)[C@@H]1C
outcome [9]: inactive | mean signal [1]: 289 (inactive)

CO[C@H]1C=CO[C@@]2(C)Oc3c(C)c(O)c4c(O)c(c(/C=N/N5CCN(C6CCCC6)CC5)c(O)c4c3C2=O)NC(=O)/C(C)=C\C=C[C@H](C)[C@H](O)[C@@H](C)[C@@H](O)[C@@H](C)[C@H](OC(C)=O)[C@@H]1C
outcome [9]: inactive | mean signal [1]: 288 (inactive)
